# Laboratory results from PMC7862700, “An all-to-all approach to the identification of sequence-specific readers for epigenetic DNA modifications on cytosine”.
# Experiments:
# Test in all cases: DAPPL (digital affinity profiling via proximity ligation, sequencing); 10 mM Tris-HCl pH 7.5, 50 mM NaCl, 1 mM DTT, 4% glycerol, room temperature, 30 min; GST-TFs on glutathione beads, 16-mer random dsDNA library, 0.1% formaldehyde crosslink after washing; high values mean tight binding
# Details in all cases: protein: recombinant; tags: N-terminal GST; dsDNA, one strand shown
# [1] = biological target: T1, ERF (Homo sapiens, UniProt P50548 1-548)
# T1 sequence: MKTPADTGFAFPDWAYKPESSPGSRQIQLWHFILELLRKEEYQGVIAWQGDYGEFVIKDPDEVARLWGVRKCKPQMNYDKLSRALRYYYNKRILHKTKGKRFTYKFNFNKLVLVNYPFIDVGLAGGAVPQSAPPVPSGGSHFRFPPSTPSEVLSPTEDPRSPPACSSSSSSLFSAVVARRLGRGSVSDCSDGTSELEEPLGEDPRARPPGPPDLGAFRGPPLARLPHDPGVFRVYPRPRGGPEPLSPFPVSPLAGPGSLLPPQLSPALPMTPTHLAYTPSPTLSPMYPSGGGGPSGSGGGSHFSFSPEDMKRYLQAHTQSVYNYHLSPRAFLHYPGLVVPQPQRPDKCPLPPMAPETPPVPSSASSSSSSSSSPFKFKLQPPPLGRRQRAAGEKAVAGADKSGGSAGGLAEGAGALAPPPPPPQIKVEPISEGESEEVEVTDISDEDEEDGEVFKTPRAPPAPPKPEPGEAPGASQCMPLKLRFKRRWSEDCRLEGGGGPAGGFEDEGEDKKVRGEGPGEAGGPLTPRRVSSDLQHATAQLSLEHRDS
# Summary of the method: (§1)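 Sequencing on an Illumina NextSeq500 followed washing, crosslinking with 0.1% formaldehyde, proximity ligation (BsaI/T4 ligase, 1 h, 37 °C) and PCR amplification of pools that had been incubated for 30 min at room temperature with 200 nmole of a random double-stranded 16-mer DNA library in Tris/NaCl/DTT/glycerol buffer. Each pool held DNA-barcoded human transcription factors, expressed in yeast as GST fusions and captured on glutathione beads, plus a tag-only sample. Binding signal is a hexamer's read frequency for a factor divided by its frequency in the tag-only sample.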
# [2] = biological target: T2, ETV3L (Homo sapiens, UniProt Q6ZN32 1-361)
# T2 sequence: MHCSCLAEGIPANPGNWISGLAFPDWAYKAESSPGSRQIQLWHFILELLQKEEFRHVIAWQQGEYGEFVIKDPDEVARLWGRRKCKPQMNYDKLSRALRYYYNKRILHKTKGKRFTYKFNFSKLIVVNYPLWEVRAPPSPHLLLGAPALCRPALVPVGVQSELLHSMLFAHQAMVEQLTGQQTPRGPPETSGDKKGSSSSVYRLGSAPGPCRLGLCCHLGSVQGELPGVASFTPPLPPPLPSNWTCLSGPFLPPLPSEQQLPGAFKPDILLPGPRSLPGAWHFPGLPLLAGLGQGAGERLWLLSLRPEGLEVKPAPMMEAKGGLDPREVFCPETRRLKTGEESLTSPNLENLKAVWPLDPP
# Summary of the method: as §1
# [3] = biological target: T3, ETS2 (Homo sapiens, UniProt P15036 1-469)
# T3 sequence: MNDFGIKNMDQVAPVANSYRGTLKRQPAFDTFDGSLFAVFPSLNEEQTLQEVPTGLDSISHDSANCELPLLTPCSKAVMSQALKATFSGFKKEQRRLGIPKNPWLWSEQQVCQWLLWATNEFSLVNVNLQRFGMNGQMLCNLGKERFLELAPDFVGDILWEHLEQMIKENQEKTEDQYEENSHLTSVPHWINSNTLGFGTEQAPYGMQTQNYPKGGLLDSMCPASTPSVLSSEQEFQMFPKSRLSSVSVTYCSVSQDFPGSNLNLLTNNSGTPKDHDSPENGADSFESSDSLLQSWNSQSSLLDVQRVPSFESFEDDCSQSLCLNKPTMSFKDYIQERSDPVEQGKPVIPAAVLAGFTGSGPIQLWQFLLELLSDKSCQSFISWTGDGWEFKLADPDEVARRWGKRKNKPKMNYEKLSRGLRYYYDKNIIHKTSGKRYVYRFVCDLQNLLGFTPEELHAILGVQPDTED
# Summary of the method: as §1
# [4] = biological target: T4, SPDEF (Homo sapiens, UniProt O95238 1-335)
# T4 sequence: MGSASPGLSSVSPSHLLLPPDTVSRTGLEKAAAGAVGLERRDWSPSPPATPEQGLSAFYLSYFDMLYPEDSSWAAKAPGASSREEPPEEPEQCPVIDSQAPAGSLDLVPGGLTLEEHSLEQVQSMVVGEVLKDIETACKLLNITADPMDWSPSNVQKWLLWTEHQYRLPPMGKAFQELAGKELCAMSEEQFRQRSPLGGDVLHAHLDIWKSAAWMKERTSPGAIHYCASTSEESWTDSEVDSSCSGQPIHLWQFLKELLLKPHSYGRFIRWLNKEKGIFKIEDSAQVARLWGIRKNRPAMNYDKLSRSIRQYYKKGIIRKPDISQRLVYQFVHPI
# Summary of the method: as §1
# [5] = biological target: T5, ETV7 (Homo sapiens, UniProt Q9Y603 1-341)
# T5 sequence: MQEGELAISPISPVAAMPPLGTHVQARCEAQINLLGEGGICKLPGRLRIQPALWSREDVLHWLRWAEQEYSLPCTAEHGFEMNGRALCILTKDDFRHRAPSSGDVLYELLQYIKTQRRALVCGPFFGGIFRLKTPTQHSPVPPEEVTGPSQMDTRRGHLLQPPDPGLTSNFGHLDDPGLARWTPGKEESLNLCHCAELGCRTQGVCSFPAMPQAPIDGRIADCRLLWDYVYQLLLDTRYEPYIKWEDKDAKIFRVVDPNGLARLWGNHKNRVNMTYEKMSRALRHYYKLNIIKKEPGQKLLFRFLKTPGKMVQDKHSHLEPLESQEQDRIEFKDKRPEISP
# Summary of the method: as §1
# [6] = biological target: T6, ELF5 (Homo sapiens, UniProt Q9UKW6-2 1-255)
# T6 sequence: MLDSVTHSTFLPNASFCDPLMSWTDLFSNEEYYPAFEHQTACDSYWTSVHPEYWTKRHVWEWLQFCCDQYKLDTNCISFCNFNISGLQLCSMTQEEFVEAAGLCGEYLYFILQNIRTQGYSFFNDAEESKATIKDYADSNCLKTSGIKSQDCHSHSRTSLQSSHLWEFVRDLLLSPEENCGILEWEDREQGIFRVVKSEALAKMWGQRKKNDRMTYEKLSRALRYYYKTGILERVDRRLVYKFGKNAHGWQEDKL
# Summary of the method: as §1
# [7] = biological target: T7, ETV3 (Homo sapiens, UniProt P41162-2 1-143)
# T7 sequence: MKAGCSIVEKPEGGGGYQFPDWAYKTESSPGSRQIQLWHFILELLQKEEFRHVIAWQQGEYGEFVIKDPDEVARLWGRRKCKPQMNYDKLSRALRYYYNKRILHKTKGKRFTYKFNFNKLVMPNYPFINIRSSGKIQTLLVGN
# Summary of the method: as §1
# [8] = biological target: ETV6 (Homo sapiens, UniProt P41212 1-452)
# Summary of the method: as §1
# Sequence of ETV6 (P41212 whole entry): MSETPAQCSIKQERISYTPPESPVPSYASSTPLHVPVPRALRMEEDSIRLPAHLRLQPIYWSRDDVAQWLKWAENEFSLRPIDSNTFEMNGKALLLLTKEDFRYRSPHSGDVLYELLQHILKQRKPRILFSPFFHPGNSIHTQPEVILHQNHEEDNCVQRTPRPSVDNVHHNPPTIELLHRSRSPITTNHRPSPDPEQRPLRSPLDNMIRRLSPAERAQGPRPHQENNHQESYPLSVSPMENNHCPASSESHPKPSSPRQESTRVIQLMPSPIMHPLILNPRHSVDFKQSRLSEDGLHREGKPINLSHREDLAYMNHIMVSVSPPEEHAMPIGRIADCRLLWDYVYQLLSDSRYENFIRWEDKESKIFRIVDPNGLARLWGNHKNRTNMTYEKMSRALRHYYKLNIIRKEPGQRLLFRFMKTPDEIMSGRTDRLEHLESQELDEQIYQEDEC
Sequence,binding signal [1],binding signal [2],binding signal [3],binding signal [4],binding signal [5],binding signal [6],binding signal [7],binding signal [8]
AATTAG,"1.15 fold enrichment (6-mer frequency, TF over GST control)","1.12 fold enrichment (6-mer frequency, TF over GST control)","1.09 fold enrichment (6-mer frequency, TF over GST control)","1.06 fold enrichment (6-mer frequency, TF over GST control)","1.25 fold enrichment (6-mer frequency, TF over GST control)","1.1 fold enrichment (6-mer frequency, TF over GST control)","1.19 fold enrichment (6-mer frequency, TF over GST control)","1.13 fold enrichment (6-mer frequency, TF over GST control)"
TACCAA,"1.14 fold enrichment (6-mer frequency, TF over GST control)","1.08 fold enrichment (6-mer frequency, TF over GST control)","1.18 fold enrichment (6-mer frequency, TF over GST control)","1.17 fold enrichment (6-mer frequency, TF over GST control)","1.13 fold enrichment (6-mer frequency, TF over GST control)","1.09 fold enrichment (6-mer frequency, TF over GST control)","1.13 fold enrichment (6-mer frequency, TF over GST control)","1.17 fold enrichment (6-mer frequency, TF over GST control)"
TGTAAT,"1.14 fold enrichment (6-mer frequency, TF over GST control)","1.18 fold enrichment (6-mer frequency, TF over GST control)","1.23 fold enrichment (6-mer frequency, TF over GST control)","1.25 fold enrichment (6-mer frequency, TF over GST control)","1.26 fold enrichment (6-mer frequency, TF over GST control)","1.22 fold enrichment (6-mer frequency, TF over GST control)","1.05 fold enrichment (6-mer frequency, TF over GST control)","1.22 fold enrichment (6-mer frequency, TF over GST control)"
ATTGCG,"1.35 fold enrichment (6-mer frequency, TF over GST control)","1.29 fold enrichment (6-mer frequency, TF over GST control)","1.27 fold enrichment (6-mer frequency, TF over GST control)","1.09 fold enrichment (6-mer frequency, TF over GST control)","1.17 fold enrichment (6-mer frequency, TF over GST control)","1.21 fold enrichment (6-mer frequency, TF over GST control)","1.16 fold enrichment (6-mer frequency, TF over GST control)","1.27 fold enrichment (6-mer frequency, TF over GST control)"
TTTTGC,"1.53 fold enrichment (6-mer frequency, TF over GST control)","1.35 fold enrichment (6-mer frequency, TF over GST control)","1.31 fold enrichment (6-mer frequency, TF over GST control)","1.35 fold enrichment (6-mer frequency, TF over GST control)","1.36 fold enrichment (6-mer frequency, TF over GST control)","1.27 fold enrichment (6-mer frequency, TF over GST control)","1.15 fold enrichment (6-mer frequency, TF over GST control)","1.49 fold enrichment (6-mer frequency, TF over GST control)"
TCACCA,"1.12 fold enrichment (6-mer frequency, TF over GST control)","1.16 fold enrichment (6-mer frequency, TF over GST control)","1.08 fold enrichment (6-mer frequency, TF over GST control)","1.13 fold enrichment (6-mer frequency, TF over GST control)","1.04 fold enrichment (6-mer frequency, TF over GST control)","1.07 fold enrichment (6-mer frequency, TF over GST control)","1.19 fold enrichment (6-mer frequency, TF over GST control)","1.08 fold enrichment (6-mer frequency, TF over GST control)"
